# Screening data as filed in PubChem.
# An excerpt weighted towards active compounds, which were near 6.2% of everything screened.
# Lassa entry inh = qHTS for Inhibitors of binding or entry into cells for Lassa Virus | Lassa virus pseudotype entry inhibition, cell reporter | Potency, µM (series often up to 37.9 µM), for inactives: at the highest dose activity change, negative = inhibition, actives largely listed as inhibitors | hit rate 1.2% among 300,000 | AID 540256, 2011; calls by dose curve; tested in HEK293 cells; further: potency means the concentration at half of the fitted maximal effect; nearly all actives have a fitted effect of over 50% in size
# HCMV antiviral = qHTS Assay for inhibitors of the human cytomegalovirus (HCMV) | AID 1259415, 2018 | HFF cells, HCMV-luciferase reporter, 72 h; hits give low values | activity change, negative = inhibition, % at 57.5 µM | hit rate 4.5% among 410,000; in the data active means activity change below about -60%; inconclusive means no clear call, values can overlap the other calls; inactive means above about -39%
#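 Steps: HFFs plated, 16 h 37C; compounds added; HCMV-luciferase added to MOI 1 PFU/cell; 72 h 37C; OneGlo reagent, 5 min room temperature; luminescence read, normalized to controls.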
# FMDV antiviral = High Throughput Screening for Foot and Mouth Disease Virus Antivirals; FMDV antiviral cell-based qHTS; Potency, µM (doses to about 57.9 µM), for inactives: top-dose activity change, negative = inhibition, actives largely listed as inhibitors; AID 1159524, 2015; hit rate 1.2% among 410,000; calls by dose curve; tested in HEK293T cells; further: read-out not given here; potency means the concentration at half of the fitted maximal effect; nearly all actives have a fitted effect of over 45% in size
# MARV entry inh = qHTS for inhibitors of binding or entry into cells for Marburg Virus. Marburg virus pseudotyped entry inhibition, cell reporter. Potency, µM (titrated, usually from 37.8 µM), inactives show at the highest dose activity change, negative = inhibition, hits mostly inhibitors. hit rate 1.8% among 300,000. AID 540276, 2011; calls by dose curve; tested in HEK293 cells; further: potency means the concentration at half of the fitted maximal effect
# Active calls of the source: *; ? = inconclusive; . = not tested or not shown; [ ] = dose if it differs, or a comment. On the % scale 0 is the no-effect control and ±100 the full control effect.
SMILES,Lassa entry inh,HCMV antiviral,FMDV antiviral,MARV entry inh
Cc1cc(C)cc(NC(=O)Cn2nnc(C(=O)Nc3cc(C)cc(C)c3)c2N)c1,-17.4%[46.1 µM],-83.1*,-11.3%,-29.5%[46.1 µM]
COC(=O)C1=C(CN2CCCc3ccccc32)NC(=O)NC1c1ccc(F)cc1 (configuration not stated),?,-80.8*,.,?
NS(=O)(=O)c1ccc(N=Nc2ccc(O)c3ncccc23)cc1,.,-97.3*,-16.0%,.
COc1ccc(S(=O)(=O)N(CC(=O)NCc2ccco2)c2ccccc2OC)cc1,-0.1%[46.1 µM],-64.8*,0.0%,0.4%[46.1 µM]
CCN(CC)S(=O)(=O)c1cccc(C(=O)Nc2cc(C)cc(C)c2)c1,11.9%,9.3,28.1%,17.2%
COCCn1c(=O)sc2ccccc2c1=O,-8.8%,-26.4,5.2%,-8.8%[14.2 µM]
COc1ccc(C2c3[nH]c4ccc(OC)cc4c3CCN2C(=O)Nc2ccccc2)cc1 (configuration not stated),?,-88.5*,?,.
CC(=O)C1=C(O)C(=O)N(CCN2CCOCC2)C1c1ccc(N(C)C)cc1 (configuration not stated),-13.1%,-12.2,9.9%,?
O=C(/C=C/c1cccs1)Nc1ccc(N2CCOCC2)c(S(=O)(=O)Nc2ccccc2Cl)c1,?,-78.3*,84.1%,?
CCCc1nc(SCC(=O)N2c3ccccc3CC2C)c2c(C)c(C)sc2n1 (configuration not stated),?,?,.,9.2µM*
CN1CCN(C(=O)c2ccc3c(c2)N(Cc2cccc(Cl)c2)C(=O)c2ccccc2S3=O)CC1 (configuration not stated),.,-3.0,-10.2%,.
COc1nnc(-c2ccc(N3CCCCC3)c(NC(=O)C3CCCCC3)c2)c2ccccc12,16.6%,-100.8*,?,2.0%
O=C(NCCc1ccc(F)cc1)C(=O)NCC1CCCN1S(=O)(=O)c1ccccc1 (configuration not stated),7.08µM*,-34.1,39.8µM*,?
CCCc1cc(=O)n2nc(N3CCC(C(=O)N4CCN(c5ccc(OC)cc5)CC4)CC3)sc2n1,.,-86.8*,?,.
Cc1ccc(-c2nc3nc(C)cc(C)n3c2Nc2ccc3c(c2)OCCO3)cc1,-5.7%[46.1 µM],49.8,33.7%,?
Cc1noc(/C=C/N(C)C)c1S(=O)(=O)N1CCN(c2ccccc2)CC1,.,-86.1*,-25.6%,.
CC1CCCC(C)N1C(=O)CSc1nnnn1-c1cccc2c1CCCC2 (configuration not stated),-13.2%,-38.3,?,-15.7%
CSc1nnc(NC(=O)c2cc(=O)c3cc(C)cc(C)c3o2)s1,5.2%,-20.0,21.4%,-1.8%
CCCNC(=S)Nc1ccccc1,.,-64.9*,13.3%,.
CCN(CC)CCCNC(=O)c1ccc2c(Cl)c3c(nc2c1)CCCC3,?,-88.2*,-25.3%,?
CCOC(=O)c1c(NC(=O)CSc2nnnn2C)sc(C)c1-c1ccc(C)cc1,?,?,?,23.1µM*
CN1C=C/C(=C\c2cc[n+](C)c3ccccc23)c2ccccc21,.,-99.9*,17.8µM*,.
O=C(Nc1ccccc1)Nc1cccc(Cl)c1Cl,?,104.1,26.0%,?
CCC(C)c1ccccc1N1CC(C(=O)NCCC2=CCCCC2)CC1=O (configuration not stated),?,-29.2,3.4%,-26.6%
Cc1cccc(NC(=O)c2cccc(OC(=S)N3CCOCC3)c2)c1C,5.3%,7.4,7.1%,9.0%
SMILES,Lassa entry inh,HCMV antiviral,FMDV antiviral,MARV entry inh
CCOc1ccc(Oc2ccccc2NC(=O)CCc2nc3ccccc3c(=O)[nH]2)cc1,.,53.7,-29.9%,.
Cn1c(CN2CCOCC2)nc2cc(NC(=O)COc3ccc([N+](=O)[O-])cc3)ccc21,2.6%,-71.4*,?,?
CC(C)Cc1ccc(C(C)C(=O)Nc2nccs2)cc1 (configuration not stated),-21.9%,-17.2,.,?
Cc1cc(Cl)ccc1OCC(=O)Nc1ccncc1,.,-60.5*,-20.4%,.
CC(=O)c1ccc(OCC(=O)Nc2ccccc2N2CCCC2)cc1,-15.5%[46.1 µM],-83.1*,-3.9%,-34.6%[46.1 µM]
CC1(C(=O)NCc2ccccc2)CSCC(=O)N1C1CCN(Cc2ccccc2)CC1 (configuration not stated),.,-27.4,-2.8%,.
COCCN(C(=S)Nc1cccc(OC)c1)C1CCN(C(C)C)CC1,4.3%,21.0,-17.6%,2.6%
Cc1cccc2sc(NNC(=O)c3ccc(S(=O)(=O)N4CCc5ccccc5C4)cc3)nc12,?,-105.3*,?,?
CCNC(=S)NNC(=O)c1ccccn1,?,51.3,-10.5%,?
CCCNC(=S)Nc1ccc(CC(=O)OC)cc1,-1.0%,-28.1,-1.0%,-2.3%
CCn1cc(C(=O)NCc2ccccc2)c(=O)c2cc(F)c(N3CCN(C(=O)c4ccco4)CC3)cc21,?,-82.3*,20µM*,?
OC(COCC1COc2ccccc2O1)CN1CCc2ccccc2C1 (configuration not stated),-4.0%,27.6,-11.0%,5.7%
COc1cccc(CC2(CO)CCCN(Cc3ccccc3-c3ccco3)C2)c1 (configuration not stated),-7.2%,-9.5,-29.6%,-29.1%[46.1 µM]
COc1cc(C(c2sc3nc(C)nn3c2O)N2CC(C)CC(C)C2)cc(OC)c1OC (configuration not stated),.,7.8,-11.5%,.
Cc1nn(-c2ccccc2)c(C)c1/C=N/NC(=O)c1ccc(F)cc1,.,1.5,44.6%,.
Cc1nc2c(C#N)cnn2c2c1CCNN2C,-8.1%,-22.3,-10.1%,-6.5%[46.1 µM]
Cn1nc(C(F)(F)F)c2cc(C(=O)Nc3ccc(F)cc3)sc21,-2.1%,-18.3,5.6%,-21.5%[46.1 µM]
CN(C)c1ccc(C=c2c3cc([N+](=O)[O-])ccc3n3c2cc(-c2ccccc2)[n+]3C)cc1,8.91µM*,-100.0*,31.6µM*,?
Cc1cccc(OCC(=O)Nc2nnn(C)n2)c1C,26.3%,-101.9*,6.7%,-19.1%
O=c1oc2ccccc2n1Cc1cccc(F)c1,.,?,3.0%,.
N=c1c2c(-c3ccccc3)c(-c3ccccc3)n(Cc3ccco3)c2ncn1Cc1ccco1,?,-13.3,25.1µM*,?
CC(C)NS(=O)(=O)c1ccc2c3c(cccc13)CC2,4.5%,10.9,49.6%,3.3%[46.1 µM]
CCOC(=O)c1c(CSc2ccccc2)oc2ccc(O)cc12,?,24.4,-20.0%,?
COC(=O)c1ccc(NC(=O)c2ccc(CN3CCOCC3)cc2)cc1,-22.1%[14.3 µM],-28.3,22.4µM*,?
c1ccc(-c2noc(-c3ccc4c(c3)OCO4)n2)cc1,?,0.4,14.1µM*,?
CCOc1ccc(-c2nnc3ccc(SC(C)C)nn23)cc1,.,-39.4,?,.
Cc1cc(C)n(CC(O)CN(c2ccccc2)S(=O)(=O)c2ccccc2)n1 (configuration not stated),5.8%,-26.3,?,-14.0%[46.1 µM]
CCN(CC)CCN(C(=O)c1cc2ccccc2cc1OC)c1nc2ccc(F)cc2s1,-20.1%[46.1 µM],19.4,-29.0%,5.62µM*
